# PubChem BioAssay (NCI)
# Compounds without any hit were thinned out: in the full panel of roughly 79,000, 15% have a hit. Values without a mark were called inactive. Calls of active or inactive are those of the source. Cut-off read from the data, not from the text of the source: active = growth inhibition above about 70%; inactive = the rest.
# Experiments:
# [1] = NCI Yeast Anticancer Drug Screen. Data for the rad52 strain (AID 147);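 note: 0% = growth of vehicle-treated control cultures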; settings: S. cerevisiae rad52 mutant growth inhibition, hits give high values
# Summary of the method: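 Read-out: growth inhibition versus vehicle-treated controls. Cells were a DNA repair-deficient yeast strain treated with compounds.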
# [2] = NCI Yeast Anticancer Drug Screen. Data for the wt1 strain (AID 149);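 note: 0% = growth of vehicle-treated wt1 cultures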; settings: S. cerevisiae wt1 strain (SPY 50644) growth inhibition, hits give high values
# Summary of the method: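 Vehicle-normalised growth inhibition; strain wt1; compound exposure.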
# [3] = NCI Yeast Anticancer Drug Screen. Data for the rad50EPP+ strain (AID 151);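 note: 0% = growth of vehicle-treated control cultures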; settings: S. cerevisiae rad50 mutant strain, hits give high values
# Summary of the method: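 Growth inhibition read against vehicle controls in rad50EPP+ yeast, a strain altered in DNA damage repair, after compound exposure.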
# [4] = NCI Yeast Anticancer Drug Screen. Data for the mgt1 strain (AID 153); settings: S. cerevisiae mgt1 mutant growth inhibition, hits give high values
# Summary of the method: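 mgt1 yeast grown with test compound; read-out is growth inhibition versus vehicle-treated cultures.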
# [5] = NCI Yeast Anticancer Drug Screen. Data for the rad50 strain (AID 155);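 note: 0% = growth of vehicle-only cultures of the same strain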; settings: S. cerevisiae rad50 strain growth inhibition, hits give high values
# Summary of the method: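 A DNA repair-deficient yeast mutant serves as the test organism; compound-induced growth inhibition is calculated against vehicle-treated cells.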
# [6] = NCI Yeast Anticancer Drug Screen. Data for the mec2-1 strain (AID 157); settings: S. cerevisiae mec2-1 strain, hits give high values
# Summary of the method: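 Yeast mec2-1 mutant treated with compound. Readout: growth inhibition vs vehicle controls.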
# [7] = NCI Yeast Anticancer Drug Screen. Data for the rad14 strain (AID 159);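 note: 0% = growth of vehicle-treated control cultures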; settings: S. cerevisiae rad14 strain growth inhibition, hits give high values
# Summary of the method: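 Vehicle-treated cultures served as the baseline for growth inhibition of a DNA repair-mutant yeast strain exposed to each compound.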
# [8] = NCI Yeast Anticancer Drug Screen. Data for the sgs1 mgt1 strain (AID 161);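 note: 0% = growth of cultures given vehicle only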; settings: S. cerevisiae sgs1 mgt1 strain, hits give high values
# Summary of the method: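 Test agents were incubated with a DNA-repair-mutant yeast strain. Growth was then read and compared against vehicle-treated controls.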
# [9] = NCI Yeast Anticancer Drug Screen. Data for the CLN2oe strain (AID 163);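 note: 0% = growth of vehicle-only control cultures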; settings: S. cerevisiae CLN2oe strain, hits give high values
# Summary of the method: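 Read-out: yeast growth inhibition, expressed relative to vehicle-only controls. The strain bears an engineered cell-cycle alteration.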
# [10] = NCI Yeast Anticancer Drug Screen. Data for the cln2 rad14 strain (AID 165);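 note: 0% = growth equal to vehicle treated cultures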; settings: S. cerevisiae cln2 rad14 strain, hits give high values
# Summary of the method: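 cln2 rad14 yeast strain; compound exposure; growth inhibition read vs vehicle controls.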
# [11] = NCI Yeast Anticancer Drug Screen. Data for the bub3 strain (AID 167); settings: S. cerevisiae bub3 mutant strain, hits give high values
# Summary of the method: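 Inhibition values come from growth of compound-treated mutant yeast normalised to vehicle-treated controls.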
# [12] = NCI Yeast Anticancer Drug Screen. Data for the wt2 strain (AID 169);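 note: 0% = growth of vehicle-treated yeast cultures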; settings: S. cerevisiae wt2 strain growth inhibition, hits give high values
# Summary of the method: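 Read-out: growth inhibition versus vehicle-treated control cultures after compound exposure of the yeast strain.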
# [13] = NCI Yeast Anticancer Drug Screen. Data for the mlh1 strain (AID 171);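 note: 0% = growth of vehicle-treated control cultures of the same strain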; settings: S. cerevisiae mlh1 strain growth inhibition, hits give high values
# Summary of the method: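 Read-out: growth inhibition versus vehicle controls. Strain: engineered yeast with a defined DNA repair or cell cycle defect, compound-treated.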
# [14] = NCI Yeast Anticancer Drug Screen. Data for the sgs1 strain (AID 173);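 note: 0% = growth of vehicle-only control cultures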; settings: S. cerevisiae sgs1 mutant, hits give high values
# Summary of the method: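 Read-out: yeast growth inhibition relative to vehicle controls, following compound exposure of a strain with a defined DNA repair/cell cycle alteration.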
# [15] = NCI Yeast Anticancer Drug Screen. Data for the mlh1 rad18 strain (AID 175); settings: S. cerevisiae mlh1 rad18 strain growth inhibition, hits give high values
# Summary of the method: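 Yeast w/ defined DNA-repair lesions; compound exposure; growth vs vehicle controls → % inhibition.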
# [16] = NCI Yeast Anticancer Drug Screen. Data for the rad18 strain (AID 177); settings: S. cerevisiae rad18 mutant growth inhibition, hits give high values
# Summary of the method: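 Readout: growth inhibition vs vehicle controls. Cells: genetically altered yeast strain, DNA repair defect.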
# [17] = at 5.0 µM (retest, dose inferred, filed as 0.5)
# [18] = at 50.0 µM (retest, dose inferred, filed as 5.0)
compound,measurement,setting,value
CCn1c(O)c(C=Nc2ccccc2)s/c1=N/Nc1nc(-c2ccccc2)cs1,growth inhibition,[1]; at 1.2 µM,12%
same,growth inhibition,[1]; at 3.7 µM,5%
same,growth inhibition,[1]; at 11.0 µM,10%
same,growth inhibition,[1]; at 33.0 µM,4%
same,growth inhibition,[1]; at 100.0 µM,20%
same,growth inhibition,[2]; at 1.2 µM,-87%
same,growth inhibition,[2]; at 3.7 µM,-1%
same,growth inhibition,[2]; at 11.0 µM,0%
same,growth inhibition,[2]; at 33.0 µM,0%
same,growth inhibition,[2]; at 100.0 µM,-3%
same,growth inhibition,[3]; at 1.2 µM,7%
same,growth inhibition,[3]; at 3.7 µM,19%
same,growth inhibition,[3]; at 11.0 µM,32%
same,growth inhibition,[3]; at 33.0 µM,54%
same,growth inhibition,[3]; at 100.0 µM,74% (active)
same,growth inhibition,[4]; at 1.2 µM,0%
same,growth inhibition,[4]; at 3.7 µM,10%
same,growth inhibition,[4]; at 11.0 µM,18%
same,growth inhibition,[4]; at 33.0 µM,21%
same,growth inhibition,[4]; at 100.0 µM,24%
same,growth inhibition,[5]; at 1.2 µM,-2%
same,growth inhibition,[5]; at 3.7 µM,6%
same,growth inhibition,[5]; [17],-12%
same,growth inhibition,[5]; at 11.0 µM,14%
same,growth inhibition,[5]; at 33.0 µM,15%
same,growth inhibition,[5]; [18],12%
same,growth inhibition,[5]; at 50.0 µM,41.7%
same,growth inhibition,[5]; at 100.0 µM,11%
same,growth inhibition,[6]; at 1.2 µM,-6%
same,growth inhibition,[6]; at 3.7 µM,-1%
same,growth inhibition,[6]; [17],-25%
same,growth inhibition,[6]; at 11.0 µM,-1%
same,growth inhibition,[6]; at 33.0 µM,-1%
same,growth inhibition,[6]; [18],11%
same,growth inhibition,[6]; at 50.0 µM,23.8%
same,growth inhibition,[6]; at 100.0 µM,2%
same,growth inhibition,[7]; at 1.2 µM,0%
same,growth inhibition,[7]; at 3.7 µM,6%
same,growth inhibition,[7]; at 11.0 µM,9%
same,growth inhibition,[7]; at 33.0 µM,7%
same,growth inhibition,[7]; at 100.0 µM,1%
same,growth inhibition,[8]; [17],-7%
same,growth inhibition,[8]; [18],27%
same,growth inhibition,[8]; at 50.0 µM,43.5%
same,growth inhibition,[9]; at 1.2 µM,-6%
same,growth inhibition,[9]; at 3.7 µM,-11%
same,growth inhibition,[9]; at 11.0 µM,-7%
same,growth inhibition,[9]; at 33.0 µM,-9%
same,growth inhibition,[9]; at 100.0 µM,17%
same,growth inhibition,[10]; [17],-1%
same,growth inhibition,[10]; [18],15%
same,growth inhibition,[10]; at 50.0 µM,25.3%
same,growth inhibition,[11]; at 1.2 µM,-5%
same,growth inhibition,[11]; at 3.7 µM,-3%
same,growth inhibition,[11]; [17],-14%
same,growth inhibition,[11]; at 11.0 µM,-4%
same,growth inhibition,[11]; at 33.0 µM,12%
same,growth inhibition,[11]; [18],74% (active)
same,growth inhibition,[11]; at 50.0 µM,75.5% (active)
same,growth inhibition,[11]; at 100.0 µM,50%
same,growth inhibition,[12]; at 1.2 µM,-3%
same,growth inhibition,[12]; at 3.7 µM,-2%
same,growth inhibition,[12]; at 11.0 µM,-1%
same,growth inhibition,[12]; at 33.0 µM,2%
same,growth inhibition,[12]; at 100.0 µM,11%
same,growth inhibition,[13]; at 1.2 µM,-2%
same,growth inhibition,[13]; at 3.7 µM,3%
same,growth inhibition,[13]; at 11.0 µM,3%
same,growth inhibition,[13]; at 33.0 µM,4%
same,growth inhibition,[13]; at 100.0 µM,12%
same,growth inhibition,[14]; at 1.2 µM,-10%
same,growth inhibition,[14]; at 3.7 µM,7%
same,growth inhibition,[14]; at 11.0 µM,13%
same,growth inhibition,[14]; at 33.0 µM,22%
same,growth inhibition,[14]; at 100.0 µM,36%
same,growth inhibition,[15]; [17],-10%
same,growth inhibition,[15]; [18],25%
same,growth inhibition,[15]; at 50.0 µM,61.8%
same,growth inhibition,[16]; at 1.2 µM,-3%
same,growth inhibition,[16]; at 3.7 µM,-3%
same,growth inhibition,[16]; at 11.0 µM,-5%
same,growth inhibition,[16]; at 33.0 µM,9%
same,growth inhibition,[16]; at 100.0 µM,-12%
